Assay outcomes from PubChem BioAssay.
This is a sample that favours compounds with a hit; in the whole collection about 7.3% have one here.
NPC1 promoter act – qHTS Assay for NPC1 Promoter Activators; 2.4% of 320,000 active; Potency, µM (top dose mostly 9.22 µM), inactives show top-dose activation, hits mostly activators; AID 485313, 2010; Huh7 NPC1 promoter luciferase reporter, 24 h; also: % of control where 0% means no effect; nearly all actives have a fitted effect of over 60% in size
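Quantitative HTS used a cell-based reporter: Huh7 cells stably bearing the NPC1 promoter upstream of luciferase were treated with compounds for 24 h, and promoter activation was read as luminescence.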
Rab9 prom act – qHTS Assay for Rab9 Promoter Activators | Huh7 Rab9 promoter-luciferase reporter, luminescence, 24 h | Potency, µM (doses to about 9.22 µM), without a hit: top-dose activation, negative = inhibition, actives largely listed as activators | 2.8% of 320,000 active | AID 485297, 2010; also: % of control where 0% means no effect; nearly all actives have a fitted effect of over 60% in size
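Steps: seed 1500 Huh7 Rab9-luc cells per well, rest 2 h at 37 °C; add compound in DMSO; incubate 24 h; add luciferase reagent, 10 min ambient; read luminescence.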
SMN2 splice enh – qHTS Assay for Enhancers of SMN2 Splice Variant Expression; HEK293 SMN2-luciferase splicing reporter, luminescence, 30-36 h; Potency, µM (top dose mostly 46.1 µM), without a hit: at the top dose activity change, positive = activation, actives largely listed as activators; 2.8% of 210,000 active; AID 1458, 2008; also: % of control where 0% means no effect; nearly all actives have a fitted effect of over 55% in size
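HEK293 cells carry an SMN2 minigene-luciferase reporter in which exon 7 inclusion puts luciferase in frame. Cells were seeded at 2000 cells/well, attached for 10-12 hours, then exposed to compounds for 30-36 hours at 37C before ONE-Glo luminescence.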
FLuc modulator – qHTS profiling assay for firefly luciferase inhibitor/activator using purifed enzyme and Km concentrations of substrates (counterscreen for miR-21 project); Luciferin 4-monooxygenase (Photinus pyralis), P08659; purified FLuc, Km substrates, luminescence inhibition; Potency, µM (titrated, usually from 57.5 µM), for inactives: at the highest dose activity change, negative = inhibition, most hits filed as inhibitors; 6.9% of 360,000 active;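 also: plate controls were vehicle for no effect and reference inhibitor for full effect; nearly all actives have a fitted effect of over 55% in size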
Target sequence (P08659 whole entry, looked up): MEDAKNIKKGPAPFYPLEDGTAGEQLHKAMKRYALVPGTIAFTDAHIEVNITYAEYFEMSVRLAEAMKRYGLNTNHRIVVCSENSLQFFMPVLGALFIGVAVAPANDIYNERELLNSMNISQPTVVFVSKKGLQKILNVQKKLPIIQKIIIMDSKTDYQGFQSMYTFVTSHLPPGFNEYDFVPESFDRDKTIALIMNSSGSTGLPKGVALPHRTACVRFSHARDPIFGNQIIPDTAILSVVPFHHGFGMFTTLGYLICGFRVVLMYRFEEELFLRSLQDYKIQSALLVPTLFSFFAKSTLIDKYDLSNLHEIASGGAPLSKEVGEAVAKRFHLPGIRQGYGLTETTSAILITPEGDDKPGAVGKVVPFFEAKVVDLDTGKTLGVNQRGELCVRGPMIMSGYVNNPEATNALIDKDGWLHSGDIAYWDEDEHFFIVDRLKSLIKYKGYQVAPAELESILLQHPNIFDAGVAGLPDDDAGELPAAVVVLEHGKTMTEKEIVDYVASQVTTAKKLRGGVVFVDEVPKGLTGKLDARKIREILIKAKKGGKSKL
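Biochemical qHTS of compounds, final roughly 60 µM downward over six points, against 10 nM purified firefly luciferase using Km concentrations of substrates (10 uM D-luciferin, 10 uM ATP) in Tris acetate pH 7.5 buffer; luminescence output.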
p53 reactivator – qHTS assay for re-activators of p53 using a Luc reporter; H1299 p53-A138V BP100-luciferase reporter, luminescence, 24 h; Potency, µM (series often up to 92.2 µM), without a hit: top-dose activity change, positive = activation, most hits filed as activators; 0.063% of 320,000 active; also: % of control where 0% means no effect; nearly all actives have a fitted effect of over 45% in size
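p53-null H1299 cells stably carrying temperature-sensitive p53-A138V and a BP100-luciferase reporter were pinned with compounds (4-point, 1:5 series) and held 24 hrs at 37 deg C. Luminescence was read 10 min after detection reagent.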
ELG1 genotoxic – qHTS screen for small molecules that induce genotoxicity in human embryonic kidney (HEK293T) cells expressing luciferase-tagged ELG1. 1.3% of 330,000 active. AID 504466, 2011. Potency, µM (titrated, usually from 46 µM), inactives show at the highest dose activity change, positive = activation, usual class: activators. HEK293T ELG1-luciferase reporter, luminescence, 16 h; also: % of control where 0% means no effect; nearly all actives have a fitted effect of over 60% in size
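DMSO vehicle served as control against compound-treated ELG1-luciferase HEK293T cells; exposure lasted 16 hr at 37 °C and 5% CO2, followed by ONE-Glo luminescence detection after 30 min.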
Active calls of the source: *; ? = inconclusive; nt = not tested or not shown; ! = not confirmed by another sample; [ ] = remark or other dose. Calls follow the shape of the dose curve; as a rule, active = well fitted curve in the direction sought with a large enough effect; inconclusive = small, poorly fitted or top-dose-only effect, or another doubt; inactive = no such curve, though single readings can be large; an effect the other way counts as inactive or inconclusive. Potency is read from the fitted curve at half-maximal effect.

SMILES	NPC1 promoter act	Rab9 prom act	SMN2 splice enh	FLuc modulator	p53 reactivator	ELG1 genotoxic
O=C1c2ccccc2C(O)N1c1cccnc1 (configuration not stated)	0.0%	-9.1%	2.5%	-2.2%	14.5%	1.0%
Nc1ccc(C(=O)OCc2nc3c(ccc4ccccc43)[nH]2)cc1	24.7%	?	154.4%	13.5µM*	?	?
O=c1[nH]c2cc(Cl)c(Cl)cc2[nH]c1=O	23.7%[46.1 µM]	15.7%[46.1 µM]	11.2µM*!	nt	nt	nt
Cc1ccc(-n2ncc3c(N4CCN(Cc5ccccc5)CC4)ncnc32)cc1Cl	nt	nt	nt	-11.1%	nt	nt
Cc1cc(-c2ccc(C)c(S(=O)(=O)NCc3cccs3)c2)on1	nt	nt	nt	-0.1%	nt	nt
COc1ccc(CNC(=O)c2cnc3sc4cc(OC)ccc4n3c2=O)cc1	nt	nt	7.1%	4.0%	nt	nt
Cc1nn(C(C)C(=O)NCC2CCCO2)c(=O)c2c1sc1ccccc12 (configuration not stated)	2.2%	-5.6%	nt	-2.1%	1.4%	0.1%
CN(C)C(=O)c1cn(-c2ccccc2)nc1-c1cccs1	0.5%	2.7%	4.4%	?	-2.6%	4.1%
COc1c(C)cc(S(=O)(=O)N2CCOCC2)c(C)c1C	-2.1%	5.9%	0.8%	-1.9%	2.2%	3.3%
CC1=C(C(=O)Nc2ccccc2C)C(c2cccs2)n2nc(SCc3ccccc3)nc2N1 (configuration not stated)	nt	nt	4.2%	2.2%	nt	nt
Nc1c(C(=O)Nc2ccc3c(c2)OCCO3)nnn1CCc1ccccc1	-2.4%	10.5%	?	15.1µM*	?	?
Cc1ccccc1OCC(=O)N/N=C/c1cn(Cc2ccccc2)c2ccccc12	-0.2%	-0.3%	-16.9%	-1.2%	2.6%	0.9%
Cn1c(=O)c2c(nc(N/N=C/c3ccc(OC(=O)c4ccco4)cc3)n2Cc2ccccc2)n(C)c1=O	-8.8%	-11.7%	-29.8%	-0.4%	-2.8%	-0.7%
CCOC(=O)c1cn2nc(Oc3ccc(OC)cc3)ccc2n1	8.9%	17.9%	nt	-3.3%	4.8%	0.3%
CCOC(=O)COc1ccccc1C1Nc2ccccc2C(=O)N1c1cccc(Cl)c1 (configuration not stated)	?	2.82µM*	20µM*	-14.1%	14.2%	?
CCOc1ccc(NCc2cccn2-c2nnc(N3CCC(C(=O)NCCc4ccc(OC)c(OC)c4)CC3)s2)cc1	nt	nt	-35.5%	-13.7%	nt	nt
CC1=NNC(=O)C1CC(=O)N/N=C/C(C)=C/c1ccccc1 (configuration not stated)	-1.6%	-0.8%	15.9%	?	-3.3%	3.3%
CC(C)C[C@@H](CC(=O)N[C@@H](CCC(=O)O)CC(=O)O)NC(=O)[C@@H]1CNCC[C@H]1NC(=O)C[C@H](CCCN)NC(=O)C[C@H](Cc1ccccc1)NC(=O)[C@@H]1CCCC[C@H]1N	nt	nt	1.0%	nt	nt	nt
COc1cccc(-c2nnc(NC(=O)c3ccco3)s2)c1	2.24µM*	2.24µM*	nt	7.57µM*	17.7%	16.4µM*
C[C@@H]1OC(OC2CC[C@@]3(C)C(CC[C@@]4(C)C3CC=C3C5CC(C)(C)CC[C@]5(C(=O)OC5OCC(O)[C@@H](O)[C@@H]5OC5O[C@@H](C)[C@H](O[C@H]6OC(CO)C(O)C(O)C6O)C(O)C5O)C(O)C[C@@]34C)C2(C)C)C(O)C(O)[C@H]1OC1OCC(O)C(O)[C@H]1O (some centres not stated)	nt	nt	-53.1%	nt	nt	nt
O=C(CCN1C(=O)S/C(=C\c2ccc(F)cc2)C1=O)Nc1ccc(C(=O)O)c(O)c1	?	12.6%	nt	2.13µM*	6.2%	7.5%
Cc1cc(C(=O)Nc2ccc(Br)cc2)cs1	?	0.631µM*	nt	19µM*	?	6.51µM*
COc1ccc(OCCC(=O)N2CCCCC2)cc1	29.8%	28.6%	17.8µM*	?	27.2%	10.7%
O=C(CSc1nnc(Nc2ccccc2F)s1)Nc1cccc(S(=O)(=O)N2CCCCC2)c1	0.7%	4.4%	5.6%	13.5µM*	25.3%	1.9%
Cc1ccc2nc(NC(=O)C3CCCN(S(=O)(=O)c4cnc[nH]4)C3)sc2c1 (configuration not stated)	?	?	?	12µM*	?	5.0%
SMILES	NPC1 promoter act	Rab9 prom act	SMN2 splice enh	FLuc modulator	p53 reactivator	ELG1 genotoxic
COc1ccccc1/C=C/C(=O)c1ccc(Cl)cc1	?	13.4%	-18.9%	7.57µM*	-0.9%	?
CC(=O)Nc1sc(N/N=C\c2ccccc2)nc1-c1cccs1	3.3%	5.6%	-49.4%	19µM*	?	?
Oc1c(C(c2cccc(Cl)c2)N2CCOCC2)sc2nc(-c3ccco3)nn12 (configuration not stated)	nt	nt	nt	-17.7%	nt	nt
Cc1nc2sc3c(c2c(=O)o1)CCCC3	-1.1%	-1.0%	-7.8%	-0.4%	6.9%	2.9%
Cc1cccc(/C(N)=N/OC(=O)c2ccncc2)c1	1.12µM*	3.98µM*	nt	8.49µM*	?	?
Cc1ccccc1NC(=O)Cc1c(O)c2ccccc2[nH]c1=O	-1.4%	4.8%	-11.4%	3.4%	4.0%	1.8%
CCOc1ccc(NC(=O)c2ccc3c(c2)nnn3C2CCCC2)cc1	nt	nt	nt	-5.3%	nt	nt
CCc1cccc(NC(=O)CSc2nc3ccccc3nc2N2CCCCC2)c1	nt	nt	0.501µM*	-1.2%	nt	nt
COc1ccc(N2C(=O)c3ccccc3NC2c2ccc(OC)c(Cn3cc([N+](=O)[O-])cn3)c2)cc1 (configuration not stated)	2.82µM*	?	nt	-4.1%	14.4%	6.4%
COc1ccc(NC(=O)c2cc(=O)c3ccc(C)c(C)c3o2)cc1Cl	nt	nt	-4.5%	-0.4%	nt	nt
N#CC1=C(N)N(c2ccc(F)cc2)C2=C(C1c1ccc(O)cc1)S(=O)(=O)CC2 (configuration not stated)	0.1%	1.4%	-30.8%	21.3µM*	-1.2%	0.9%
Cc1cc(C(=O)COC(=O)c2ccc(F)cc2F)c(C)n1C1CC1	2.51µM*	2.82µM*	nt	0.379µM*	?	?
Cc1cc(C(=O)NNC(=O)COc2ccccc2Cl)n[nH]1	-0.4%	9.2%	nt	-1.0%	1.6%	1.1%
COc1ccccc1C(=O)Nc1ccc(Br)c2cccnc12	13.9%	9.5%	nt	12µM*	5.8%	-6.8%
O=C(c1cc(-c2ccccc2)on1)N1CCCC1	0.794µM*	0.891µM*	11.2µM*	9.53µM*	?	1.64µM*
